Screening results deposited in PubChem BioAssay by several laboratories.
RmlC RmlD mix: mixture blocks RmlC and RmlD coupled enzyme activity; AID 1532; RmlC/RmlD coupled enzyme inhibition, 384-well mixture HTS; hit rate 0.39% among 110,000; inhibition, % at 5.5 µM; in the data active means inhibition above about 30%, passing the limit was not always enough
YopH PTP inh: blocks Yersinia enterocolitica YopH tyrosine phosphatase; fluorescence Ex485/Em525; AID 898; hit rate 0.16% among 140,000; inhibition, % (test concentration not listed); in the data active means inhibition above about 50%
RmlCD fluor art: shows fluorescent artifact in RmlC/RmlD assay, dose-response counter-screen; RmlC/RmlD assay fluorescence artifact counter-screen; shares compounds with RmlC RmlD mix; hit rate 96% among 360; calls only; call rule not given here;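 further: compound alone with no enzyme and no substrates present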
Each line names hits and unclear results; the compound was inactive in the other large screens (follow-up assays come after a bar, where shown). This is a sample that favours compounds with a hit; in the whole collection about 0.44% have one here.

O=C(c1cccc([N+](=O)[O-])c1)N1CCCN(C(=O)c2cccc([N+](=O)[O-])c2)CC1	none (no result: RmlC RmlD mix)
CCOC(=O)c1cc(CC)sc1NC(=O)c1ccc([N+](=O)[O-])c(N2CCOCC2)c1	none (no result: RmlC RmlD mix)
COc1ccc(NS(=O)(=O)c2cc(NC(=O)[C@@H](NC(=O)c3ccccc3)C(C)C)ccc2C)cc1	none (no result: RmlC RmlD mix)
O=C1C(c2ccc(F)cc2)N(Cc2ccc3c(c2)OCO3)C(=O)CN1C1CCCCC1 (centres undefined)	none
Cc1c(C)c2cc(Cl)c(O)c(CN3CCCCC3)c2oc1=O	RmlC RmlD mix 90 | RmlCD fluor art active
COC(=O)c1ccc(-c2sc3nc(N4CCOCC4)c4c(c3c2N)CCCC4)o1	RmlC RmlD mix 116 | RmlCD fluor art active
O=C(NCCN1CCOCC1)c1cc2c(=O)n3ccccc3nc2n1Cc1ccccc1	RmlC RmlD mix 86
CCC1=C[C@H]2CN(C1)Cc1c([nH]c3ccccc13)[C@@](C(=O)OC)(c1cc3c(cc1OC)N(C)[C@H]1[C@@](O)(C(=O)OC)[C@H](OC(C)=O)[C@]4(CC)C=CCN5CC[C@]31[C@@H]54)C2	none (no result: YopH PTP inh)
CN1CCN(C(=O)CCc2nc3ccccc3n2-c2ccccc2)CC1	none (no result: RmlC RmlD mix)
Cc1cc(C)c(C#N)c(SCC(=O)CC(=O)OC(C)C)n1	RmlC RmlD mix 55 | RmlCD fluor art active
N[C@@H](C(=O)N[C@@H]1C(=O)N2C(C(=O)O)=C(Cl)CS[C@H]12)c1ccccc1	YopH PTP inh 97
O=C(Nc1nc2ccccc2s1)c1ccc(N2CCCCC2)c([N+](=O)[O-])c1	none (no result: RmlC RmlD mix)
O=C(CSc1n[nH]c(-c2ccccc2Br)n1)NCCN1C(=O)CSC1=O	none (no result: RmlC RmlD mix)
CC(C)(C)NC(=O)CN(C(=O)C1(C)CC(=O)N=C2C=CC=CN21)C1CCCC1 (centres undefined)	RmlC RmlD mix 39 | RmlCD fluor art active
CC(C)OC(=O)c1c(N)n(CCCN2CCOCC2)c2nc3ccccc3nc12	RmlC RmlD mix 38 | RmlCD fluor art active
O=C1C(Nc2ccccc2)=C(N2CCCCC2)C(=O)c2ccccc21	YopH PTP inh 98
Cc1ccc(S(=O)(=O)N2CCN(Cc3ccccc3)CC2)c(C)c1N(C)S(=O)(=O)c1ccccc1	none (no result: RmlC RmlD mix)
Cc1ccc(NC2=C(N3CCCCC3)C(=O)c3ccccc3C2=O)cc1	YopH PTP inh 76
N#CC(C#N)=c1ccc2c(c1)NC1(CCCCC1)N=2	YopH PTP inh 92
NC(=O)c1nn(-c2ccccc2)nc1N	RmlC RmlD mix 43 | RmlCD fluor art active
O=C(C(Cc1ccccc1)N1C(=O)c2ccccc2C1=O)N1CCc2ccccc21 (centres undefined)	none
COc1ccccc1CNC(=O)c1c(N)n(CCCN2CCOCC2)c2nc3ccccc3nc12	none (no result: RmlC RmlD mix)
Cc1cc(=O)oc2c(CN3CCN(C)CC3)c(O)c(Cl)cc12	none (no result: RmlC RmlD mix)
Cc1cc(=O)oc2cc(OC(=O)c3ccccc3)ccc12	RmlC RmlD mix 46 (no result: YopH PTP inh) | RmlCD fluor art active
CN(C)c1c2ccccc2nc2c(F)c(F)c(F)c(F)c12	none (no result: RmlC RmlD mix, YopH PTP inh) | RmlCD fluor art active
CCCCCn1c(NC(=O)c2ccco2)c(C(=O)OCC)c2nc3ccccc3nc21	none (no result: RmlC RmlD mix)
N=c1c(C(=O)NC2CCCC2)cc2c(=O)n3ccccc3nc2n1CCN1CCOCC1	none
O=C(CSc1nc2ncccc2[nH]1)c1cccc([N+](=O)[O-])c1	none (no result: RmlC RmlD mix)
O=C(COC(=O)c1cccs1)Nc1ccc(S(=O)(=O)N2CCOCC2)cc1	none (no result: RmlC RmlD mix)
Cc1ccc2nc3c(cc(C#N)c(=O)n3CC3CCCO3)c(=O)n2c1 (centres undefined)	RmlC RmlD mix 105 | RmlCD fluor art active
O=C1C(Nc2cccc(O)c2)=C(N2CCCCC2)C(=O)c2ccccc21	YopH PTP inh 81
COCCCN=C(c1ccco1)n1c(=S)nc(-c2ccco2)n(CCCOC)c1=S	none
N#C/C(=C1\C(=O)Nc2c(Cl)cc(Cl)cc21)c1nnc2n1CCCCC2	none
CCCCNC(=O)c1c(N)n(CCCOC)c2nc3ccccc3nc12	none
O=C(Nc1ccc(Cl)cn1)c1ccc(-c2ccc(Cl)c(Cl)c2)o1	none
Cc1ccc(N(C)S(=O)(=O)c2cccc(C(=O)Oc3ccc4c(C)cc(=O)oc4c3)c2)cc1	none (no result: RmlC RmlD mix)
O=C1c2ccccc2C(=O)c2c1cccc2N1CCOCC1	none (no result: RmlC RmlD mix)
Cc1cccn2c(=O)c3cc(C#N)c(=N)n(CC4CCCO4)c3nc12 (centres undefined)	none (no result: RmlC RmlD mix)
COC(=O)c1ccc(Cn2cnc3c(sc4nc(N5CCOCC5)c5c(c43)CCCC5)c2=O)o1	none
CN1CCN(Cc2c(O)c(Cl)cc3c(-c4ccccc4)cc(=O)oc23)CC1	none
CN(C)S(=O)(=O)c1ccc(Cl)c(NC(=O)COc2ccccc2[N+](=O)[O-])c1	none (no result: RmlC RmlD mix)
CCN(CC)c1ccc2cc(-c3nc4ccccc4n3C)c(=O)oc2c1	none
COc1ccc(CCNC(=O)CCc2ccc(S(=O)(=O)NC(C)C)cc2)cc1	none (no result: RmlC RmlD mix)
CCNC(=O)CSc1nnc(-c2ccccc2Br)n1-c1cccc(C(F)(F)F)c1	none (no result: RmlC RmlD mix)
O=C1CCC(=O)N1CC(=O)N1c2ccccc2Sc2ccccc21	YopH PTP inh 54
Cn1nc(C(=O)NCc2ccccn2)c2ccccc2c1=O	none
COCCNC(=O)c1c(N)n(CCC(C)C)c2nc3ccccc3nc12	none
Cc1ccc(C)c(NS(=O)(=O)c2ccc3c(c2)Cc2cc(S(=O)(=O)Nc4cc(C)ccc4C)ccc2-3)c1	none (no result: RmlC RmlD mix)
NC(=O)c1cc[n+](CC2=C(C(=O)O)N3C(=O)[C@@H](NC(=O)C(c4ccccc4)S(=O)(=O)[O-])[C@H]3SC2)cc1 (some centres undefined)	none
Cc1cc(C)nc(SCC(=O)Oc2ccc3oc(=O)cc(C)c3c2)n1	YopH PTP inh 51
O=c1oc2c(CN3CCOCC3)c(O)ccc2c2c1CCCC2	RmlC RmlD mix 147 | RmlCD fluor art active
N#Cc1cc2c(=O)n3ccccc3nc2n(CCCN2CCOCC2)c1=O	RmlC RmlD mix 79
Cc1ccc(NC(=O)C2CCCN2S(=O)(=O)c2ccc3c(c2)n(C)c(=O)c(=O)n3C)cc1C (centres undefined)	none (no result: RmlC RmlD mix)
Cc1cc(C)n(CC(=O)N2c3ccccc3Sc3ccccc32)n1	none
COCCN(CCOC)Cc1c(O)ccc2c3c(c(=O)oc12)CCC3	none
C/C(N)=C(/C#N)C(=O)CSc1nc2ccccc2c(=O)n1-c1ccc(C)c(Cl)c1	none (no result: RmlC RmlD mix)
CCCc1cc(=O)oc2c(CN3CCN(C)CC3)c(O)c(Cl)cc12	RmlC RmlD mix 71 (no result: YopH PTP inh) | RmlCD fluor art active
CCCC(=O)c1c(NC(C)C)cc(C)oc1=O	none
CC1C(c2ccccc2)N(C)C(c2ccccc2)C(C)C1(O)C#Cc1ccccc1 (centres undefined)	none (no result: RmlC RmlD mix)
COc1ccc(Oc2c(C)oc3c(CN(C)C)c(O)ccc3c2=O)cc1	none
COc1ccc(-c2oc3ccc(-c4cc(OC)c(OC)c(OC)c4)cc3c2-c2ccc(OC)cc2)cc1	none (no result: YopH PTP inh)
CCCCc1cc(=O)oc2cc(OCc3nn[nH]n3)c(Cl)cc12	none
COc1ccc(C#Cc2c(-c3ccsc3)oc3ccc(-c4cc(OC)c(OC)c(OC)c4)cc23)cc1	RmlC RmlD mix 60 (no result: YopH PTP inh) | RmlCD fluor art active
CC(=O)N=c1c(C#N)cc2c(=O)n3ccccc3nc2n1Cc1ccccc1	none (no result: RmlC RmlD mix)
CCCc1cc(=O)oc2c(CN3CCOCC3)c(O)ccc12	none
CCCCCCCCCCCC(=O)NC(C(=O)OCC)C(O)c1cccc([N+](=O)[O-])c1 (centres undefined)	none
Cc1ccc2nc3c(cc(C#N)c(=O)n3-c3nccs3)c(=O)n2c1	RmlC RmlD mix 107 | RmlCD fluor art active
CCc1c(C)c2ccc(O)c(CN(C)C)c2oc1=O	RmlC RmlD mix 131 | RmlCD fluor art active
Cc1cccc(C(=O)NC(=S)NNC(=O)COc2c(C)cccc2C)c1	none (no result: RmlC RmlD mix)
O=c1oc2c(CN3CCOCC3)c(O)ccc2c2ccccc12	none (no result: RmlC RmlD mix)
NC(=O)c1nn(-c2ccccc2)nc1NC(=O)CN1CCCCC1	none
Cn1nc(-c2ccccc2)c(-c2nc(-c3cccc(Cl)c3)no2)c1Cl	none
CSc1ccc(/C=N/n2nnnc2N)cc1	RmlC RmlD mix 69 | RmlCD fluor art active
Cc1ccccc1OCC(=O)Nc1sc(C(=O)Nc2cccc(C)c2C)c(C)c1C#N	none
